RORg inh = inhibitors of mouse ROR gamma transcriptional activity; P51450; Drosophila S2 Gal4-RORgamma UAS-luciferase reporter, 20 h; Potency, µM (top dose mostly 53.6 µM), for the others: at the top dose activity change, negative = inhibition, hits mostly inhibitors; hit rate 5.4% among 310,000; AID 2551; also: nearly all actives have a fitted effect of over 60% in size
Target sequence (P51450 whole entry, looked up, the tested form may be a part): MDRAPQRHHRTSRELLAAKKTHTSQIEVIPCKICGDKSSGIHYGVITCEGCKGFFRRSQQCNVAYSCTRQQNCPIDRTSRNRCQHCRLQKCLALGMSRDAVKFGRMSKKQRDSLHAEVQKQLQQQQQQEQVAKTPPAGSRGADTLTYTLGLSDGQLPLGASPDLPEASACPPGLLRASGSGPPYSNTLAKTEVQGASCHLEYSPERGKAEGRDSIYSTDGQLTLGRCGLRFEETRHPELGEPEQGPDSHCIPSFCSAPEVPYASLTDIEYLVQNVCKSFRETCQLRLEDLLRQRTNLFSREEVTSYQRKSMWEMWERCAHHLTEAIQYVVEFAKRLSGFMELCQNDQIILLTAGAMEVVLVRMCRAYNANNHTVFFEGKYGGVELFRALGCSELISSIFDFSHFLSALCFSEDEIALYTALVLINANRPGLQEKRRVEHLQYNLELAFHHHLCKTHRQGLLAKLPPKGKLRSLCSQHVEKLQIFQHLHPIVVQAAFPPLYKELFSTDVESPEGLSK
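Compounds are pin-transferred onto Drosophila Schneider cells expressing a copper-inducible Gal4–ROR gamma transactivation domain fusion. After 1 hr, copper sulfate is added to 700 uM final; luciferase is read 20 hr later.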
KinaseGlo FLuc = blocks Kinase-Glo luciferase, a counter-screen artifact | Q27757 | Kinase-Glo luciferase, ATP luminescence, 8 min | Potency, µM (top dose mostly 38.3 µM), for inactives: at the highest dose activity change, negative = inhibition, most hits filed as inhibitors | hit rate 0.28% among 200,000 | AID 1379; also: nearly all actives have a fitted effect of over 60% in size
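Luminescence was the read-out, taken after 8-minute incubation at ambient temperature. Luciferase turned over luciferin with 10 uM ATP in imidazole pH 7.2 buffer containing KCl, MgCl2, Tween 20 and BSA.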
Gal4-VP16 FLuc = inhibits Gal4-VP16 luciferase reporter, ROR gamma counter-screen; Drosophila S2 Gal4-VP16 UAS-luciferase, luminescence, 20 h; Potency, µM (series often up to 53.6 µM), inactives show at the top dose activity, negative = inhibition, actives largely listed as inhibitors; AID 2546; hit rate 3.5% among 310,000;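 also: Gal4-VP16 expression switched on by copper sulfate through the metallothionein promoter; nearly all actives have a fitted effect of over 50% in size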
Numbers without * were called inactive; ? = inconclusive; · = no result shown; ! = not active in a repeat; [ ] = dose if it differs, or a comment. This is a sample that favours compounds with a hit; in the whole collection about 6.2% have one here. Calls follow the shape of the dose curve; as a rule, active = well fitted curve in the direction sought with a large enough effect; inconclusive = small, poorly fitted or top-dose-only effect, or another doubt; inactive = no such curve, though single readings can be large; an effect the other way counts as inactive or inconclusive. % is scaled to controls: 0 for no effect and ±100 for the full control effect; potency is read from the fitted curve at half-maximal effect.

SMILES | RORg inh | KinaseGlo FLuc | Gal4-VP16 FLuc
Cc1[nH]c2ccccc2c1C(c1ccccn1)N1CCCC1 (stereo not given) | -26% | 0% | -2%
CNc1ccc(Cl)cc1C(N)=O | 21% | · | -6%
CC(=O)C1=C(C)NC(SCC(N)=O)=C(C#N)C1CC(C)C (stereo not given) | 1% | 7% | 2%
O=C(Nc1ncccn1)c1cc(-c2cccc(Br)c2)nc2ccccc12 | 14% | 1% | -5%
C[N+]1(CCC[N+]2(C)C[C@H]3[C@H](C2)[C@H]2C=C[C@@H]3CC2)CCOCC1 (stereo not given in full) | · | -7%[7.66 µM] | ·
S=C(NCCc1cnc[nH]1)NC1CCCC1 | -14% | 1% | -9%
COc1ccc(-c2n[nH]c(=S)n2CC(C)C)cc1 | 10µM* | 0% | ?
Clc1ccc(-c2n[nH]c3c2CCC3)c(Cl)c1 | -25% | 0% | -5%
COc1cc(Nc2cc(C)nc3nc(C)nn23)cc(OC)c1OC | -25% | 2% | 13µM*
CC1COc2ccccc2N1S(=O)(=O)c1cc(Cl)ccc1Cl (stereo not given) | 1% | · | -3%
CC(C)(C)NC(=O)CSc1nc(N)c(NC(=O)c2ccccc2F)c(=O)[nH]1 | 5% | -2% | -5%
S=C(NCCc1ccccn1)Nc1cc(Cl)cc(Cl)c1 | 5µM* | · | ?
Cc1nn(CC(=O)Nc2ccccn2)c(C)c1[N+](=O)[O-] | -15% | 0% | -9%
CCC1CCCCN1CCCNC(=O)C1CC(=O)N(CCc2ccccc2)C1 (stereo not given) | 8% | · | 6%
Oc1cc(-n2cccn2)c(O)cc1-n1cccn1 | ? | · | 13µM*
Cc1ccc(C(=O)Nc2ccc(N3CCOCC3)cc2)cc1 | 2% | · | 6%
CCN1C(=O)N[C@@H](c2cccc(F)c2)C(C(=O)OC)=C1C | · | -1%[7.66 µM] | ·
O=C(O)c1ccc(N2C(=O)c3[nH]nc(-c4ccccc4)c3C2c2ccccc2)cc1 (stereo not given) | 9% | · | -16%
CC(NC(=S)Nc1ccc(F)cc1)C(c1cccs1)N1CCOCC1 (stereo not given) | 4µM* | · | ?
CN1/C(=C\C(=O)CSc2cccc[n+]2[O-])C(C)(C)c2ccccc21 | 7.1µM* | 1% | ?
Fc1ccc(-c2nc3cnccn3c2NC2CCCC2)cc1 | 16% | -5% | 6%
c1cnc(NC2CCCCCC2)nc1 | -14% | 0% | 0%
COC(=O)[C@@H](NCc1cccc(CN[C@H](C(=O)OC)c2ccccc2)c1)c1ccccc1 | 12% | · | 3%
CC(C(=O)NCc1ccco1)n1cc(C(=O)c2ccco2)c2ccccc21 (stereo not given) | 36% | 3% | 13%
COc1ccc(C=O)cc1CSc1ncccc1C(=O)O | -2% | · | -8%
SMILES | RORg inh | KinaseGlo FLuc | Gal4-VP16 FLuc
CCOC(=O)c1ccc(NC(=S)NCC(O)c2ccccc2)cc1 (stereo not given) | 4% | · | 7%
CCN(CC)C(=O)c1cc(C(C)(C)C)c(O)c(C(C)(C)C)c1 | 10µM* | -3% | -3%
Cc1nc(C(=O)NNC(=O)c2ccccc2)c(C(F)(F)F)o1 | 11µM* | · | -4%
COc1cc(OC)c(NC2=NCCCCC2)cc1Cl | -9% | -5% | -4%
O=[N+]([O-])c1ccc(-c2ccc(/C=N/Nc3nc(N4CCCCC4)nc(N4CCCCC4)n3)o2)cc1 | -7% | -1% | 0%
Nc1nc2nc3c(nc2c(=O)[nH]1)CN(c1ccc(C(=O)O)cc1)C3=O | · | -3%[7.66 µM] | ·
COc1ccc(NC(=S)NCCc2ccc(F)cc2)c(OC)c1 | ? | 0% | ?
CC(C)(C)OC(=O)NCCCC[C@H](NC(=O)c1nc[nH]c1C(=O)N1CCc2ccccc2C1)C(=O)OC(C)(C)C | ? | · | -17%
O=C(NCCCN1CCOCC1)/C(=C/c1ccco1)NC(=O)c1ccccc1 | -9% | · | 3%
O=C(/C=C/c1cccc([N+](=O)[O-])c1)c1ccccc1 | 8% | -2% | 7%
COc1ccc(-c2nc3cnc(OC)nc3n(CCC#N)c2=O)cc1 | -9% | · | 8%
CCOc1ccc(C(=O)CCN2CCCCCC2)cc1 | 4.5µM* | -3% | 5.6µM*
O=C(CSc1nccc(=O)[nH]1)Nc1cccc(S(=O)(=O)N2CCOCC2)c1 | -10% | · | 1%
Cc1cccc(Cc2cnc(NC(=O)c3ccc(C)o3)s2)c1 | 10µM* | 0% | ?
Nn1cc(-c2ccccc2)nc1SCC(=O)Nc1ccc2c(c1)OCO2 | -21% | -5% | -4%
CSc1cccc(NC(=S)N(CCN(C)C)C(C)c2ccccn2)c1 (stereo not given) | 18µM* | 3% | ?
COCCn1c(=O)c(-c2ccc(Cl)cc2)nc2cnc(N3CCNCC3)nc21 | -27% | · | -16%
CC1CCC2C(=O)N(c3ccc(Cc4ccncc4)cc3)C(=O)C2C1 (stereo not given) | 11µM* | 0% | 6.3µM*
COC(=O)c1ccccc1NC(=S)NC(=O)c1ccc(C)cc1 | 16µM* | 1% | ?
Cc1cc(O)c2c(c1)OC1(C)CCC3C(C)(C)CCCC34COC2C14 (stereo not given) | 3% | · | ?
COc1ccccc1OCc1nnc(SCC(=O)N2CCCCC2)n1-c1ccccc1 | -14% | 1% | -7%
Cc1ccc(/C=C/C(=O)c2ccccc(=O)c2O)cc1C | 2.8µM* | -4% | 3.5µM*
COc1cccc2c(=O)c3ccccc3oc12 | -11% | -3% | 1%
O=C(CSc1nnnn1C1CCCCC1)N1CCN(C(=O)c2ccco2)CC1 | 3.2µM* | 1% | 7.9µM*
Cc1cc(NC(=O)/C=C/c2ccccc2Cl)n(-c2nc3ccccc3[nH]2)n1 | 1.8µM* | -8% | 1.3µM*
SMILES | RORg inh | KinaseGlo FLuc | Gal4-VP16 FLuc
COc1cccc2cc(C(C)N(CCCN3CCOCC3)C(=S)Nc3ccccc3C)oc12 (stereo not given) | ? | 1% | 2%
CC(N)=NCCCC(N)C(=O)O (stereo not given) | · | 0% | ·
COc1ccc(-c2cn3ccccc3n2)cc1 | 6.3µM* | · | 13µM*
O=S(=O)(c1ccccc1)N1CCC2(CCCN(c3ncccn3)C2)CC1 | 4% | 3% | 7%
Cc1ccccc1N1C(=O)CC(Sc2nnc(-c3ccccc3)o2)C1=O (stereo not given) | 3.2µM* | 8% | 4µM*
COc1ccc(OC)c(NC(=S)NN2CCOCC2)c1 | 28µM* | 2% | -8%[0.365 µM]
COc1ccc(CC(=O)N2N=C(c3ccncc3)CC2(O)C(F)(F)F)cc1 (stereo not given) | 11µM* | 1% | -3%
Cc1ccc(Cl)c(N/C=C/C(=O)c2ccccc2)c1 | -35% | · | ?
O=C(c1ccncc1)N1CCC[C@@]2(CCN(Cc3ccncc3)C2)C1 | -7% | 1% | -2%
COc1ccc2[nH]cc(CCNc3ccnc(-c4c(C)noc4C)n3)c2c1 | 4% | · | -25%
Clc1cc(Cl)c(Cl)cc1Cl | 12% | · | -3%
CC(C)(C)NNC(=S)Nc1ccc(S(=O)(=O)N2CCOCC2)cc1 | 5.6µM* | -1% | ?
N#CC(=C=[N-])c1nc2ccccc2nc1-[n+]1cccc(NC(=O)c2ccc(F)cc2)c1 | -1% | · | -2%

Assay outcomes from PubChem BioAssay.
